Hits are enriched below; roughly 17% of the tested compounds scored in any of these assays.
TGFb SMAD3 inh = qHTS for Inhibitors of TGF-b; HepG2 CAGA-GFP TGF-b/SMAD3 reporter, GFP fluorescence, 18 h; TGF-beta stimulated, 500 pg/mL final; Potency, µM (highest dose often 46.1 µM), without a hit: at the highest dose activity, negative = inhibition, usual class: inhibitors; 410,000 tested, 1.2% active; note: % is set by controls: 0 for no effect and ±100 for the full control effect; nearly all actives have a fitted effect of over 65% in size
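HEPG2 CAGA-GFP, 1000 cells/well; 2 h settle, 37 C; cpd via pin tool; TGF-b 500 pg/mL final; 18 h, 37 C; GFP imaging ex488/em500-530; %Activity normalised to -TGF-b and +DMSO controls; CRC fit, curve class.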
HepG2 viability = qHTS for Inhibitors of TGF-b: Cytotox Counterscreen | HepG2 CAGA-GFP viability, ATP luminescence, 18 h | Potency, µM (series often up to 46.1 µM), for inactives: at the highest dose activity change, negative = cytotoxicity, actives largely listed as cytotoxic | 410,000 tested, 0.76% active
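HepG2 CAGA-GFP cells (1000/well, DMEM with 1% FBS) received compound, then TGF-beta at 500 pg/mL final, and were incubated 18 hours at 37 degrees C. Viability was read by CellTiter-Glo luminescence. Media-only wells were set as complete cell-killing and DMSO as no toxicity.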
HT1080 IDH1KD tx = qHTS for induction of synthetic lethality in tumor cells producing 2HG: qHTS for the HT-1080-IDH1KD cell line | HT-1080 IDH1 knockdown viability, ATP luminescence, 48 h | Potency, µM (series often up to 46.1 µM), inactives show at the highest dose activity, negative = toxicity, usual class: cytotoxic | 360,000 tested, 2% active | AID 686971, 2013;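 note: 0% = DMSO wells and -100% = cell-free medium wells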
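After a 2 h attachment period, IDH1KD HT-1080 cells took pin-transferred compound for 48 h at 37 °C; ATP-based luminescence after 10 min room-temperature reagent incubation reported viability.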
HT1080NT lethal = qHTS for induction of synthetic lethality in tumor cells producing 2HG: qHTS for the HT-1080-NT fibrosarcoma cell line; AID 686970, 2013; HT-1080-NT fibrosarcoma viability, CellTiter-Glo ATP luminescence, 48 h; Potency, µM (titrated, usually from 46.1 µM), without a hit: at the top dose activity, negative = less viability, usual class: cytotoxic; 360,000 tested, 1.6% active;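 note: NT is the 2HG producing partner of a matched IDH1 knockdown line; 0% = DMSO-treated cells and -100% = media-only wells without cells; nearly all actives have a fitted effect of over 55% in size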
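Viability of the 2HG-overproducing fibrosarcoma line after 48 hours of compound exposure at 37 degrees C was determined by luminescence with CellTiter-Glo, and concentration-effect curves were then fitted and categorized.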
DT40 TDP1 CPT = qHTS for Inhibitors of human tyrosyl-DNA phosphodiesterase 1 (TDP1): qHTS in cells in presence of CPT. Potency, µM (highest dose often 46.2 µM), without a hit: top-dose activity change, negative = growth inhibition, hits mostly inhibitors. chicken DT40 Tdp1-/-;hTDP1 cells + 20 nM CPT, ATP luminescence, 48 h. 420,000 tested, 12% active; note: % is set by controls: 0 for no effect and ±100 for the full control effect; nearly all actives have a fitted effect of over 55% in size
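Chicken DT40 Tdp1-/- cells complemented with human TDP1, 400 cells/well, exposed to compounds plus 20 nM camptothecin for at least 48 h at 37 C; viability read as ATP content by CellTiter-Glo luminescence.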
TDP1 cell noCPT = qHTS for Inhibitors of human tyrosyl-DNA phosphodiesterase 1 (TDP1): qHTS in cells in absence of CPT. DT40 Tdp1-/- hTDP1 cells, no CPT, ATP luminescence, 48 h. Potency, µM (highest dose often 46.2 µM), inactives show at the top dose activity change, negative = growth inhibition, most hits filed as inhibitors. 420,000 tested, 15% active. AID 686978, 2013; note: % is set by controls: 0 for no effect and ±100 for the full control effect; nearly all actives have a fitted effect of over 55% in size
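Growth of hTDP1-complemented DT40 Tdp1-knockout cells is measured by ATP luminescence after at least 48 hr compound exposure at 37 °C, with DMSO substituting for the 20 nM CPT used in the parallel screen.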
Starred values were filed as active, the others as inactive. Calls come from the whole dose curve; as a rule, active = well fitted curve in the direction sought with a large enough effect; inconclusive = small, poorly fitted or top-dose-only effect, or another doubt; inactive = no such curve, though single readings can be large; an effect the other way counts as inactive or inconclusive. Potency is the fitted concentration of half-maximal effect.

CC(=O)Nc1ccc(NC(=O)C2(C)Cc3c(-c4cccc(C(F)(F)F)c4)ccnc3O2)cc1 (stereo unspecified) was read as TGFb SMAD3 inh 6%, HepG2 viability -8%, HT1080 IDH1KD tx -10%, HT1080NT lethal 3%, DT40 TDP1 CPT inconclusive and TDP1 cell noCPT inconclusive.
For CCCCn1nnnc1C(c1ccccc1)N1CCN(c2ccc(OC)cc2)CC1 (stereo unspecified) the results were HT1080 IDH1KD tx -8%, HT1080NT lethal -12%, DT40 TDP1 CPT inconclusive and TDP1 cell noCPT inconclusive.
Screening O=S(=O)(/C=C/C=C/S(=O)(=O)c1ccccc1)c1ccccc1 returned TGFb SMAD3 inh 3.5µM*, HepG2 viability -80%, HT1080 IDH1KD tx 1.3µM*, HT1080NT lethal inconclusive, DT40 TDP1 CPT 0.026µM* and TDP1 cell noCPT 0.046µM*.
`COc1ccc(S(=O)(=O)N2CCCCCC2)cc1NC(=O)CN1C(=O)NC(C)(c2ccc(C)cc2)C1=O` (stereo unspecified) gave TGFb SMAD3 inh inconclusive, HepG2 viability -28%, HT1080 IDH1KD tx -10%, HT1080NT lethal -1%, DT40 TDP1 CPT inconclusive and TDP1 cell noCPT inconclusive.
For Cc1ccc(CCNC(=O)CCn2nc(-c3ccc(C)cc3)ccc2=O)cc1 the results were TGFb SMAD3 inh -13%, HepG2 viability -14%, DT40 TDP1 CPT 23µM* and TDP1 cell noCPT inconclusive.
For O=C(C[n+]1ccccc1)N/N=C/c1ccc(Cl)c(Cl)c1 the results were TGFb SMAD3 inh -5%, HepG2 viability -1%, HT1080 IDH1KD tx 2%, HT1080NT lethal -1%, DT40 TDP1 CPT -5% and TDP1 cell noCPT -7%.
For Cc1cc(C)c([N+](=O)[O-])cc1NC(=O)CCSc1ccccc1Cl the results were TGFb SMAD3 inh -25%, HepG2 viability -37%, HT1080 IDH1KD tx -1%, HT1080NT lethal -4%, DT40 TDP1 CPT inconclusive and TDP1 cell noCPT 15µM*.
COc1ccc(S(=O)(=O)N2CCOCC2)cc1NC(=O)CCCOc1ccc(C(C)=O)cc1 was read as TGFb SMAD3 inh -12%, HepG2 viability 0%, HT1080 IDH1KD tx -8%, HT1080NT lethal -6%, DT40 TDP1 CPT 3% and TDP1 cell noCPT -17%.
Cc1nc2cc(-c3ccc(Cl)cc3)nn2c(NCCN(C)C)c1C was read as TGFb SMAD3 inh -10%, HepG2 viability -31%, HT1080 IDH1KD tx -16%, HT1080NT lethal inconclusive, DT40 TDP1 CPT 7.3µM* and TDP1 cell noCPT 7.3µM*.
Screening CC(C)Oc1ccc(S(=O)(=O)N2CCOCC2)cc1NC(=O)c1ccc(N2CCCC2=O)cc1 returned TGFb SMAD3 inh -4%, HepG2 viability -3%, HT1080 IDH1KD tx -5%, HT1080NT lethal -8%, DT40 TDP1 CPT -19% and TDP1 cell noCPT -27%.
For Cc1cc(C)c2c(CC(=O)NN(C)C)coc2c1 the results were TGFb SMAD3 inh -9%, HepG2 viability -1%, HT1080 IDH1KD tx 23%, HT1080NT lethal -8%, DT40 TDP1 CPT 29% and TDP1 cell noCPT -10%.
CCOc1ccc(-c2nc3c(C#N)c[nH]n3c2NC2CCCCC2)cc1 was read as TGFb SMAD3 inh inconclusive, HepG2 viability -52%, DT40 TDP1 CPT 8.2µM* and TDP1 cell noCPT 7.3µM*.
`Cc1sc(NC(=O)c2ccco2)c(CN2CCN(c3ccccc3)CC2)c1C` gave TGFb SMAD3 inh -20%, HepG2 viability -25%, HT1080 IDH1KD tx -10%, HT1080NT lethal -12%, DT40 TDP1 CPT 15µM* and TDP1 cell noCPT 10µM*.
Screening O=C(Cc1c(F)cccc1Cl)OCC(=O)N1CCN(c2ccccc2)CC1 returned TGFb SMAD3 inh -6%, HepG2 viability -12%, HT1080 IDH1KD tx 2%, HT1080NT lethal 11%, DT40 TDP1 CPT 18µM* and TDP1 cell noCPT inconclusive.
For COc1ccc2c(c1)OCC(Cc1ccc(OC)c(OC)c1)C2=O (stereo unspecified) the results were DT40 TDP1 CPT inconclusive and TDP1 cell noCPT 13µM*.
Screening CCc1nc2ccc(C(=O)NCc3ccc(N(C)C)cc3)cc2nc1CC returned TGFb SMAD3 inh 15%, HepG2 viability 2%, DT40 TDP1 CPT inconclusive and TDP1 cell noCPT inconclusive.
`CCCC(=O)Nc1cccc(-c2nc3ccccc3c(=O)o2)c1` gave TGFb SMAD3 inh 13%, HepG2 viability 7%, HT1080 IDH1KD tx 18%, HT1080NT lethal 1%, DT40 TDP1 CPT 39% and TDP1 cell noCPT 3%.
`CCCc1cc(N2CCN(c3cc(Cl)ccc3C)CC2)n2cnnc2n1` gave TGFb SMAD3 inh -20%, HepG2 viability 5%, DT40 TDP1 CPT 13µM* and TDP1 cell noCPT 5.2µM*.
CCOC(=O)c1c(=O)n(O)c2ccc(OC)cc2[n+]1[O-] was read as TGFb SMAD3 inh -1%, HepG2 viability -1%, HT1080 IDH1KD tx 8%, HT1080NT lethal 9%, DT40 TDP1 CPT -7% and TDP1 cell noCPT -6%.
COc1ccccc1NC(=O)Cc1nnc(SCC(=O)Nc2ccccc2F)n1C was read as TGFb SMAD3 inh inconclusive, HepG2 viability 6%, HT1080 IDH1KD tx -1%, HT1080NT lethal 5%, DT40 TDP1 CPT 16µM* and TDP1 cell noCPT inconclusive.
For O=C(c1cccc(S(=O)(=O)N2CCOCC2)c1)N(Cc1ccc(F)cc1)Cc1ccco1 the results were TGFb SMAD3 inh inconclusive, HepG2 viability -27%, HT1080 IDH1KD tx -4%, HT1080NT lethal -4%, DT40 TDP1 CPT inconclusive and TDP1 cell noCPT 18µM*.
Screening CCCOc1ccc(-c2cccc(NS(=O)(=O)c3cccs3)c2)nn1 returned TGFb SMAD3 inh -26%, HepG2 viability -26%, DT40 TDP1 CPT inconclusive and TDP1 cell noCPT inconclusive.
`CCc1c(C)sc2c1CCN(Cc1cccc(OC)c1)C2c1ccccc1` (stereo unspecified) gave TGFb SMAD3 inh inconclusive, HepG2 viability -7%, DT40 TDP1 CPT 7.3µM* and TDP1 cell noCPT 5.2µM*.
`COc1ccc(C(=O)NCCOc2cccc(Oc3ccccc3)c2)cc1OC` gave TGFb SMAD3 inh -22%, HepG2 viability 0%, HT1080 IDH1KD tx -7%, HT1080NT lethal -6%, DT40 TDP1 CPT inconclusive and TDP1 cell noCPT 12µM*.

Source: PubChem (National Center for Advancing Translational Sciences (NCATS))
